# Screening results from PubChem BioAssay.
# Sampled rows, rich in hits. Any-hit rate of the full collection: about 9.4%.
# Rab9 promoter act = qHTS Assay for Rab9 Promoter Activators | Huh7 Rab9 promoter-luciferase reporter, luminescence, 24 h | AID 485297, 2010 | 320,000 tested, 2.8% active | Potency, µM (series often up to 9.22 µM), without a hit: at the top dose activation, negative = inhibition, usual class: activators; note: % of control where 0% means no effect; nearly all actives have a fitted effect of over 60% in size
#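 Using Huh7 cells stably transfected with Rab9 promoter–luciferase, compounds were incubated 24 h at 37 °C, 5% CO2; luciferase luminescence was read 10 min after reagent addition.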
# NPC1 prom act = qHTS Assay for NPC1 Promoter Activators | Potency, µM (series often up to 9.22 µM), for the others: at the highest dose activation, hits mostly activators | Huh7 NPC1 promoter luciferase reporter, 24 h | 320,000 tested, 2.4% active | AID 485313, 2010; note: % of control where 0% means no effect; nearly all actives have a fitted effect of over 60% in size
#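 Luminescence from an NPC1 promoter-driven luciferase reporter in stably transfected Huh7 cells was measured after 24 h compound treatment at 37 °C, followed by 10 min ambient incubation with luciferase detection reagent.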
# ELG1 genotox = qHTS screen for small molecules that induce genotoxicity in human embryonic kidney (HEK293T) cells expressing luciferase-tagged ELG1 | AID 504466, 2011 | HEK293T ELG1-luciferase reporter, luminescence, 16 h | Potency, µM (top dose mostly 46 µM), for the others: at the highest dose activity change, positive = activation, actives largely listed as activators | 330,000 tested, 1.3% active; note: % of control where 0% means no effect; nearly all actives have a fitted effect of over 60% in size
#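 Reporter readout depends on ELG1 protein level, which increases with genetic stress. After 16 hr compound exposure at 37 °C, luciferase activity was quantified using ONE-Glo.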
# SMN2 splice up = qHTS Assay for Enhancers of SMN2 Splice Variant Expression; AID 1458, 2008; 210,000 tested, 2.8% active; Potency, µM (titrated, usually from 46.1 µM), for the others: top-dose activity change, positive = activation, actives largely listed as activators; HEK293 SMN2-luciferase splicing reporter, luminescence, 30-36 h; note: % of control where 0% means no effect; nearly all actives have a fitted effect of over 55% in size
#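 qHTS luciferase splicing reporter: luminescence rises when SMN2 exon 7 is included in transfected HEK293 cells. Compound exposure lasted 30-36 h at 37C, with 4.5 mM final sodium butyrate as control, followed by a ONE-Glo read.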
# ELG1 DNA repair = qHTS screen for small molecules that inhibit ELG1-dependent DNA repair in human embryonic kidney (HEK293T) cells expressing luciferase-tagged ELG1; HEK293T ELG1-luciferase reporter, luminescence, 16 h; DNA damage induced by 5-fluorouridine; Potency, µM (titrated, usually from 46.1 µM), for the others: at the highest dose activity change, negative = inhibition, usual class: inhibitors; 330,000 tested, 2.3% active; note: % is set by controls: 0 for no effect and ±100 for the full control effect; nearly all actives have a fitted effect of over 55% in size
#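 Step one: seed 2,000 cells per well. Step two: pin-transfer compound or DMSO alongside 5-fluorouridine. Step three: incubate 16 hr, 37 °C, 5% CO2. Step four: add ONE-Glo, wait 30 min, read luminescence.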
# FLuc modulator = qHTS profiling assay for firefly luciferase inhibitor/activator using purifed enzyme and Km concentrations of substrates (counterscreen for miR-21 project) | Luciferin 4-monooxygenase (Photinus pyralis), P08659 | purified FLuc, Km substrates, luminescence inhibition | Potency, µM (highest dose often 57.5 µM), without a hit: at the top dose activity change, negative = inhibition, hits mostly inhibitors | 360,000 tested, 6.9% active | AID 588342, 2011;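 note: plate controls were vehicle for no effect and reference inhibitor for full effect; nearly all actives have a fitted effect of over 55% in size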
# Target sequence (P08659 whole entry, looked up): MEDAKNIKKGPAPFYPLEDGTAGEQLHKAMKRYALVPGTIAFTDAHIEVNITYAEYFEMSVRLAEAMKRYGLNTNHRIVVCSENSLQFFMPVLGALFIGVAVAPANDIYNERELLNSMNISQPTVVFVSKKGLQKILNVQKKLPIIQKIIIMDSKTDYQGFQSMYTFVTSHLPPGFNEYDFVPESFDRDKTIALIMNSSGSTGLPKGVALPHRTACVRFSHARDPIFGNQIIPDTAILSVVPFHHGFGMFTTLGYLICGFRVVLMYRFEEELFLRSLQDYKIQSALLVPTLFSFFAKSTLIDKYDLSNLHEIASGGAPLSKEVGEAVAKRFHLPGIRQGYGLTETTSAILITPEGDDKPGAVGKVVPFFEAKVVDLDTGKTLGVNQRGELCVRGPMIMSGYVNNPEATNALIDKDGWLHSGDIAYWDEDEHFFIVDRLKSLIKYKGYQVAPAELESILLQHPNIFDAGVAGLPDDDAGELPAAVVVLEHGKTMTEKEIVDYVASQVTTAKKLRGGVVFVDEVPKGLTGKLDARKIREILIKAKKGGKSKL
#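 Purified P. pyralis luciferase, 10 nM final, with Km-level 10 uM D-luciferin and 10 uM ATP in 50 mM Tris acetate pH 7.5, 10 mM Mg acetate, 0.01% Tween-20, 0.05% BSA; 6-point qHTS titration about 60 µM downward; luminescence read.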
# Starred values were filed as active, the others as inactive; ? = inconclusive; / = not tested or not shown. Calls come from the whole dose curve; as a rule, active = well fitted curve in the direction sought with a large enough effect; inconclusive = small, poorly fitted or top-dose-only effect, or another doubt; inactive = no such curve, though single readings can be large; an effect the other way counts as inactive or inconclusive. Potency is the fitted concentration of half-maximal effect.
SMILES,Rab9 promoter act,NPC1 prom act,ELG1 genotox,SMN2 splice up,ELG1 DNA repair,FLuc modulator
COc1cccc(-c2nnn(CC(C)=O)n2)c1,2.51µM*,2.82µM*,?,12.6µM*,?,6.75µM*
COc1ccc(NC(=O)C2CCCN2S(=O)(=O)c2cccc3nsnc23)c(OC)c1 (centres undefined),0.6%,-23.2%,-3.8%,/,3.3%,0.3%
COc1cccc(C(=O)NC2=NCCS2)c1,0.562µM*,1µM*,?,2µM*,?,6.01µM*
N#C/C(=C\c1ccc(C#N)cc1)C(=O)c1ccccc1,-1.8%,5.3%,6.2%,/,21.5%,?
O=C(c1ccccc1)c1cccc(NC(=O)c2ccc(Br)o2)c1,?,2.5%,4.0%,4.4%,-16.8%,23.9µM*
COc1ccc(NC(=O)C(C)n2nc(-c3ccc(C)c(C)c3)ccc2=O)cc1OC (centres undefined),/,/,/,/,/,5.1%
CC1(c2ccccc2)NC(=O)N(CC(=O)Nc2cccc(/C=C/c3ccccn3)c2)C1=O (centres undefined),10.4%,-0.4%,-7.6%,/,?,19µM*
Cc1ccc(-c2nc3ccccc3[nH]2)s1,0.631µM*,1.58µM*,?,7.08µM*,?,3.01µM*
CCCCC(=O)Nc1cccc(C(=O)Nc2ccccc2C(=O)O)c1,4.2%,-1.5%,-4.2%,/,-14.5%,16.9µM*
CCOc1ccccc1-c1nc(C(N)=O)c2c(n1)n(-c1ccc3c(c1)OCO3)c(=O)n2C,/,/,/,/,/,-3.3%
Cc1ccsc1C(=O)OCC(=O)NCCNC(=O)COC(=O)c1sccc1C,-0.7%,-1.1%,7.1%,/,22.9%,-0.9%
CCOc1ncccc1C(=O)Nc1ccc(-c2cn3ccsc3n2)cc1,1.5%,-0.9%,1.3%,-32.4%,-2.3%,2.2%
CCC(=O)Nc1cc2nn(-c3ccc(C)cc3)nc2cc1C,?,?,?,-56.3%,?,0.107µM*
COc1cc(SC)ccc1C(=O)Nc1ccc(C)cc1,3.55µM*,?,?,/,?,1.9µM*
CC(C)C(=O)NC(c1ccco1)c1ccc2cccnc2c1O (centres undefined),-28.7%,-31.0%,-27.0%,-99.8%,2.91µM*,-1.7%
Cc1nc(C#N)c(N/N=C/c2c(F)cccc2Cl)o1,19.1%,9.7%,4.6%,?,?,23.9µM*
COc1ccc(NC(=O)c2cc3ccccc3o2)cc1S(=O)(=O)N1CCCCC1,/,/,-8.1%,/,20.6µM*,/
Cc1ccc(NC(=O)c2cccc(NC(=O)CCC(=O)O)c2)cc1C,4.9%,-3.4%,2.5%,-4.6%,-4.3%,8.49µM*
Cc1ccc(C)c(C(=O)COC(=O)CCCC(=O)Nc2cc(C(F)(F)F)ccc2Cl)c1,0.1%,-1.9%,-0.7%,-10.2%,23.5%,4.78µM*
O=C1NC(=S)N/C1=C\c1ccc(N2CCOCC2)cc1,23.4%,29.2%,?,18.2%,?,21.3µM*
O=C(Nc1ccccc1)Nc1ccc2ocnc2c1,1.26µM*,?,13.4%,?,?,10.7µM*
O=C(NC1CCCCCC1)c1ccc2c(c1)sc1nc(-c3ccc(F)cc3)cn12,/,/,/,/,/,-12.0%
Cc1ccc(-n2nc(C(=O)Nc3ccc(Br)cc3C)c(=O)n(C)c2=O)cc1,/,/,/,/,/,-2.5%
Cc1cccc(CNC(=O)c2ccc(N3Cc4ccccc4Oc4ncccc43)s2)c1,/,/,/,/,/,-1.3%
Cc1cc(C(=O)Nc2ccc3ccccc3c2)oc1C,0.794µM*,0.631µM*,9.2µM*,/,?,2.13µM*
CCCCc1ccc(/C=C2\C(=O)c3ccccc3C(O)=C2C(=O)OCC)cc1,-1.9%,-1.3%,0.6%,8.1%,0.0%,10.7µM*
CC(=C/C=C/C(C)=C/C=C/C=C(C)/C=C/C=C(C)/C=C/C(=O)O)/C=C/C(=O)O,/,/,/,-1.8%,/,/
